This note sets out measurements from PubChem BioAssay (NCI).

This is part of a sample that, as a whole, favours compounds with a hit. Of some 83,000 tested, about 20% had one in any assay.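 Single-dose data. Exposure time 48 hours. Values below 10 considered active.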 Unmarked numbers belong to inactive results. The source made the active and inactive calls.

In the first assay the test system is DU-145 prostate. Nature of the assay: NCI-60 one-dose screen, 48 h (100 = growth as untreated, 0 = no growth, -100 = all killed). The note with it: 10 µM unless noted.
In the case of `O=c1oc2c(C(F)(F)F)cccc2cc1-c1csc(Nc2ccc(OCCF)cc2)n1`, the growth was 2.54% (active).

As for `COc1ccc(CN2c3ccccc3Sc3ccccc32)c(C(F)(F)F)c1`, the growth was 21%.

As for `COc1cc2c(cc1O)CC[C@@H]1[C@@H]2CC[C@]2(C)[C@@H](OCCN(C)C)CC[C@@H]12`, the growth is 12.8%.

As to `CCNc1ncnc2c1cnn2C1CCCO1` (centres undefined), the growth is 120%.

With `NC(=NCCCC1(c2ccccc2)CCCC1)Nc1ccc(Cl)cc1`, the growth was 37.8%.

With `CCOc1ccc(-n2nc(C(=O)Nc3cc(OC)c(OC)c(OC)c3)nc2-c2cc(OC)c(OC)c(OC)c2)cc1`, the growth is 99.1%.

With `COc1ccc(CN2c3ccccc3Sc3ccccc32)cc1O`, the growth is 17.9%.

On to `NCCNc1nc(Nc2ccc(-c3nc4ccccc4[nH]3)cc2)c2cn[nH]c2n1`, for which the growth is 90.9%.

Consider `COc1cccc2c1C(=O)c1c(O)c3c(c(O)c1C2=O)C[C@](O)(C(=O)CO)C[C@H]3O[C@@H]1C[C@@H](NC(=O)CCCCCN(C)C2(c3ccc(F)cc3)CC3CCC2C3)[C@H](O)[C@@H](C)O1` (some centres undefined), for which the growth is -42.2% (active).

For `CC(O)CN(CC(C)O)c1ccc2c(c1)Cc1cc([N+](=O)[O-])ccc1-2` (centres undefined), the growth is 101%.

In a further assay the test system is MALME-3M melanoma. The description is as above. To be noted: 10 µM unless noted.
As to `O=C(CCCCC(=O)N/N=C\c1ccccc1O)N/N=C\c1ccccc1O`, the growth is 32.6%.

As for `COc1cc(-c2nc(C(=O)NCC(=O)NO)nn2-c2ccc(Cl)cc2)cc(OC)c1OC`, the growth is 129%.

Turning to `O=c1ccccc(-c2ccc(Br)cc2)c1O`, the growth was 10.6%.

With `Cc1cc2nc(NC(=O)CN3CCN(CCN4C(=O)c5cccc6cccc(c56)C4=O)CC3)sc2cc1C`, the growth is 89.5%.

Consider `COc1cc(C(=O)/C=C/c2cccnc2Nc2ccc(Cl)cc2)cc(OC)c1OC`, for which the growth is -48.1% (active).

For the molecule `COc1ccc(-c2nnc(SCC(=O)c3ccc(Cl)cc3)o2)cc1`, the growth was 106%.

Regarding `COc1cc(/C=C/C(=O)Nc2cccnc2Nc2ccc(F)cc2)cc(OC)c1OC`, the growth is 110%.

Turning to `O=C1/C(=C/c2ccccc2O)N=C2SCCCN12`, the growth was 95.1%.

Take `CC(C)(CCCN=C(N)Nc1ccc(Cl)cc1)c1ccc(F)cc1`: the growth is 64.3%.

As to `CCCCC[C@H]1C/C=C2/C(=O)C=C[C@@H]2C/C=C\CCCC(=O)O1`, the growth was -24.8% (active).

As for `COc1ccc2c(c1)C(=O)/C(=C/c1ccccn1)CC2`, the growth is 72.7%.

On to `C=C1C(=O)O[C@H]2[C@H]1CC/C(COC(=O)NCCc1ccc(OC)c(OC)c1)=C\CC[C@@]1(C)O[C@@H]21`, for which the growth is 63.3%.

Turning to `COc1cc(-c2nn(-c3ccc(Br)cc3)cc2C(=O)O)ccc1O`, the growth was 110%.

On to `CCCCCC(=O)Oc1ccc(/C(=C(\C)c2ccc(OC)cc2)c2ccc(OCCN3CCCCC3)cc2)cc1`, for which the growth is 64.3%.

Regarding `COC(=O)[C@@H]1CCCN1C(=O)[C@@H]1CCCN1C(=O)[C@H](Cc1ccccc1)NC(=S)Nc1cc(C(F)(F)F)cc(C(F)(F)F)c1`, the growth was 94.8%.

With `CCOc1ccc(C(C)=O)cc1NC(=O)c1cccc(-c2nnn(CC)n2)c1`, the growth is 47.2%.

Turning to `O=[N+]([O-])c1ccccc1/C=N\NC(=S)N/N=C/c1ccccc1[N+](=O)[O-]`, the growth was 19%.

Regarding `O=[N+]([O-])c1ccc2c(c1)Cc1cc(F)ccc1-2`, the growth was 109%.

Take `CC(=O)OC[C@H]1O[C@H](OC(C)=O)[C@H](NC(=O)/C=C/CCl)[C@@H](OC(C)=O)[C@@H]1OC(C)=O`: the growth is 83.2%.

Consider `CCC#CC[C@H](O)C/C=C1/C(=O)C=C[C@@H]1C/C=C\CCCC(=O)OC`, for which the growth was 23.4%.

Turning to `CC/C=C\C[C@H](O)C/C=C1/C(=O)C=C[C@@]1(C)C/C=C\CCCC(=O)OC`, the growth was 101%.

With `CC[N+](CC)=c1sc2c(s1)C(c1ccc(Cl)cc1)Oc1ccc(Cl)cc1-2` (centres undefined), the growth was -9.37% (active).

In the case of `COc1cccc(-c2nc(SCC(=O)Nc3ccc(C(=O)/C=C/c4ccc(OC)c(OC)c4)cc3)[nH]c(=O)c2C#N)c1`, the growth was 97.4%.

Turning to `COc1ccc(CN2c3ccccc3Oc3ccccc32)cc1O`, the growth was 45.1%.

With `C=C1C(=O)O[C@H]2[C@H]1CC/C(C=Nc1ccc(C(F)(F)F)cc1N)=C\CC[C@@]1(C)O[C@@H]21`, the growth is -13.3% (active).

For `COc1ccc2c(c1)C(=O)/C(=C/c1cccnc1)CC2`, the growth was 106%.

Consider `Clc1ccc2c(NCCCCNc3nc(N4CCOCC4)nc4ccccc34)ccnc2c1`, for which the growth was -58.7% (active).

For `COc1ccccc1Nc1nc(-c2cc3cccc(C(F)(F)F)c3oc2=O)cs1`, the growth was 78.2%.

On to `CCc1c(Nc2ccccc2C)nc(N)[nH]c1=O`, for which the growth was 102%.

In the case of `O=c1oc2c(C(F)(F)F)cccc2cc1-c1csc(Nc2ccc(OCCF)cc2)n1`, the growth was 66.2%.

On to `COc1ccc(CN2c3ccccc3Sc3ccccc32)c(C(F)(F)F)c1`, for which the growth is 92.7%.

`COc1cc2c(cc1O)CC[C@@H]1[C@@H]2CC[C@]2(C)[C@@H](OCCN(C)C)CC[C@@H]12`: the growth was 16.7%.

As to `CCNc1ncnc2c1cnn2C1CCCO1` (centres undefined), the growth is 110%.

Consider `NC(=NCCCC1(c2ccccc2)CCCC1)Nc1ccc(Cl)cc1`, for which the growth is -48.9% (active).

As for `CCOc1ccc(-n2nc(C(=O)Nc3cc(OC)c(OC)c(OC)c3)nc2-c2cc(OC)c(OC)c(OC)c2)cc1`, the growth was 85.2%.

On to `COc1ccc(CN2c3ccccc3Sc3ccccc32)cc1O`, for which the growth is 71.9%.

With `NCCNc1nc(Nc2ccc(-c3nc4ccccc4[nH]3)cc2)c2cn[nH]c2n1`, the growth was 68%.

With `COc1cccc2c1C(=O)c1c(O)c3c(c(O)c1C2=O)C[C@](O)(C(=O)CO)C[C@H]3O[C@@H]1C[C@@H](NC(=O)CCCCCN(C)C2(c3ccc(F)cc3)CC3CCC2C3)[C@H](O)[C@@H](C)O1` (some centres undefined), the growth was -70.9% (active).

For `CC(O)CN(CC(C)O)c1ccc2c(c1)Cc1cc([N+](=O)[O-])ccc1-2` (centres undefined), the growth was 83.7%.
